The campaign covered roughly 5,500 compounds. About 2,000 (36%) were called active. About 18% were inconclusive and are not listed. Cut-off read from the data, not from the text of the source: active = normalized growth mostly below about 0.91 (no sharp cut-off); inconclusive = no clear call, values can overlap the other calls; inactive = mostly above about 0.92. This is one part of the list.
Test: chemical genetic growth profiling, strain panel (AID 1159580);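 note: tested at 20 µM; growth read once vehicle control cultures reached saturation at 30 °C; 1 = growth at the plate median or of vehicle wells; lower values mean less growth of the strain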
Settings: growth OD

Measured: normalized growth

CCCCCCC(C)OC(=O)COc1ccc(Cl)cc1Cl (configuration not stated)
inactive: S. cerevisiae deletion strains, locus YJR075W, strain HOC1, hits give low values 0.931 | S. cerevisiae deletion strains, locus YKL009W, strain mrt4, hits give low values 0.992 | S. cerevisiae deletion strains, locus YKL068W, hits give low values 0.998 | S. cerevisiae deletion strains, locus YKL085W, strain MDH1 (second series), hits give low values 0.984 | S. cerevisiae deletion strains, locus YKL085W, strain MDH1, hits give low values 0.984 | S. cerevisiae deletion strains, locus YKL160W, strain elf1, hits give low values 0.996 | S. cerevisiae deletion strains, locus YKL190W, strain CNB1, hits give low values 0.997 | S. cerevisiae deletion strains, locus YKR001C, strain vps1, hits give low values 0.998 | S. cerevisiae deletion strains, locus YKR026C, strain gcn3, hits give low values 0.989 | S. cerevisiae deletion strains, locus YKR091W, strain srl3, hits give low values 0.993 | S. cerevisiae deletion strains, locus YLL001W, strain dnm1, hits give low values 0.991 | S. cerevisiae deletion strains, locus YLL026W, hits give low values 0.986 | S. cerevisiae deletion strains, locus YLL041C, strain sdh2, hits give low values 0.994 | S. cerevisiae deletion strains, locus YLR027C, strain aat2, hits give low values 0.995 | S. cerevisiae deletion strains, locus YLR039C, strain RIC1, hits give low values 0.893 | S. cerevisiae deletion strains, locus YLR058C, strain SHM2, hits give low values 0.996 | S. cerevisiae deletion strains, locus YLR102C, strain apc9, hits give low values 1 | S. cerevisiae deletion strains, locus YLR113W, strain HOG1, hits give low values 0.961 | S. cerevisiae deletion strains, locus YLR221C, strain rsa3, hits give low values 0.989 | S. cerevisiae deletion strains, locus YLR258W, strain gsy2, hits give low values 0.981 | S. cerevisiae deletion strains, locus YLR262C, strain YPT6 (second series), hits give low values 0.971 | S. cerevisiae deletion strains, locus YLR262C, strain YPT6, hits give low values 0.983 | S. cerevisiae deletion strains, locus YLR268W, strain sec22, hits give low values 0.997 | S. cerevisiae deletion strains, locus YLR320W, strain mms22, hits give low values 0.982 | S. cerevisiae deletion strains, locus YLR330W, strain CHS5, hits give low values 0.992 | S. cerevisiae deletion strains, locus YLR342W, strain FKS1 (second series), hits give low values 1.01 | S. cerevisiae deletion strains, locus YLR342W, strain FKS1, hits give low values 0.987 | S. cerevisiae deletion strains, locus YLR357W, strain rsc2, hits give low values 1.01 | S. cerevisiae deletion strains, locus YLR370C, strain arc18, hits give low values 0.994 | S. cerevisiae deletion strains, locus YLR371W, strain rom2, hits give low values 0.997 | S. cerevisiae deletion strains, locus YLR384C, strain iki3, hits give low values 0.993 | S. cerevisiae deletion strains, locus YLR418C, strain cdc73, hits give low values 0.965 | S. cerevisiae deletion strains, locus YML016C, strain PPZ1, hits give low values 0.997 | S. cerevisiae deletion strains, locus YML032C, strain rad52, hits give low values 1.01 | S. cerevisiae deletion strains, locus YML120C, strain ndi1, hits give low values 0.983 | S. cerevisiae deletion strains, locus YML124C, strain tub3, hits give low values 0.998 | S. cerevisiae deletion strains, locus YMR058W, strain fet3, hits give low values 0.994 | S. cerevisiae deletion strains, locus YMR078C, strain ctf18, hits give low values 1.01 | S. cerevisiae deletion strains, locus YMR125W, strain sto1, hits give low values 0.983 | S. cerevisiae deletion strains, locus YMR129W, hits give low values 0.994 | S. cerevisiae deletion strains, locus YMR205C, strain PFK2, hits give low values 0.968 | S. cerevisiae deletion strains, locus YMR223W, strain ubp8, hits give low values 0.989 | S. cerevisiae deletion strains, locus YMR231W, strain pep5, hits give low values 0.993 | S. cerevisiae deletion strains, locus YMR263W, strain SAP30, hits give low values 0.984 | S. cerevisiae deletion strains, locus YMR307W, strain GAS1, hits give low values 0.869 | S. cerevisiae deletion strains, locus YNL067W, strain RPL9B, hits give low values 0.985 | S. cerevisiae deletion strains, locus YNL071W, strain lat1, hits give low values 0.982 | S. cerevisiae deletion strains, locus YNL128W, strain TEP1, hits give low values 0.987 | S. cerevisiae deletion strains, locus YNL153C, strain GIM3, hits give low values 0.996 | S. cerevisiae deletion strains, locus YNL183C, strain NPR1, hits give low values 0.96 | S. cerevisiae deletion strains, locus YNL209W, strain ssb2, hits give low values 0.995 | S. cerevisiae deletion strains, locus YNL233W, strain BNI4, hits give low values 0.989 | S. cerevisiae deletion strains, locus YNL248C, strain rpa49, hits give low values 0.984 | S. cerevisiae deletion strains, locus YNL250W, strain rad50, hits give low values 1 | S. cerevisiae deletion strains, locus YNL271C, strain bni1, hits give low values 1 | S. cerevisiae deletion strains, locus YNL298W, strain CLA4, hits give low values 1 | S. cerevisiae deletion strains, locus YNL307C, strain MCK1, hits give low values 0.993 | S. cerevisiae deletion strains, locus YNL322C, strain KRE1 (second series), hits give low values 0.992 | S. cerevisiae deletion strains, locus YNL322C, strain KRE1, hits give low values 0.992 | S. cerevisiae deletion strains, locus YNR049C, strain mso1, hits give low values 0.984 | S. cerevisiae deletion strains, locus YNR052C, strain pop2, hits give low values 1.01 | S. cerevisiae deletion strains, locus YOL006C, strain TOP1, hits give low values 0.905 | S. cerevisiae deletion strains, locus YOL012C, strain htz1 0.707 | S. cerevisiae deletion strains, locus YOL147C, strain pex11, hits give low values 1 | S. cerevisiae deletion strains, locus YOR001W, strain rrp6, hits give low values 0.995 | S. cerevisiae deletion strains, locus YOR061W, strain CKA2, hits give low values 0.981 | S. cerevisiae deletion strains, locus YOR069W, strain VPS5, hits give low values 0.979 | S. cerevisiae deletion strains, locus YOR070C, strain gyp1, hits give low values 0.985 | S. cerevisiae deletion strains, locus YOR080W, strain dia2, hits give low values 0.995 | S. cerevisiae deletion strains, locus YOR083W, strain WHI5, hits give low values 0.999 | S. cerevisiae deletion strains, locus YOR106W, strain vam3, hits give low values 0.958 | S. cerevisiae deletion strains, locus YOR136W, strain idh2, hits give low values 1.01 | S. cerevisiae deletion strains, locus YOR144C, strain elg1, hits give low values 1.01 | S. cerevisiae deletion strains, locus YOR184W, strain ser1, hits give low values 0.991 | S. cerevisiae deletion strains, locus YOR231W, strain MKK1, hits give low values 1.04 | S. cerevisiae deletion strains, locus YOR265W, strain rbl2, hits give low values 0.991 | S. cerevisiae deletion strains, locus YOR270C, strain vph1, hits give low values 0.953 | S. cerevisiae deletion strains, locus YOR290C, strain snf2, hits give low values 0.995 | S. cerevisiae deletion strains, locus YOR316C, strain cot1, hits give low values 1 | S. cerevisiae deletion strains, locus YPL051W, strain arl3, hits give low values 0.989 | S. cerevisiae deletion strains, locus YPL055C, strain LGE1, hits give low values 0.94 | S. cerevisiae deletion strains, locus YPL078C, strain atp4, hits give low values 0.988 | S. cerevisiae deletion strains, locus YPL106C, strain sse1, hits give low values 1.01 | S. cerevisiae deletion strains, locus YPL240C, strain hsp82, hits give low values 1 | S. cerevisiae deletion strains, locus YPL241C, strain CIN2, hits give low values 0.995 | S. cerevisiae deletion strains, locus YPL256C, strain CLN2, hits give low values 1.01 | S. cerevisiae deletion strains, locus YPR119W, strain clb2, hits give low values 1 | S. cerevisiae deletion strains, locus YPR141C, strain kar3, hits give low values 0.995 | S. cerevisiae deletion strains, locus YPR163C, strain tif3, hits give low values 1.01 | S. cerevisiae deletion strains, locus YPR167C, strain met16, hits give low values 1 | S. cerevisiae deletion strains, strain wtn01, hits give low values 1 | S. cerevisiae strains, strain wild type, hits give low values 0.981

Source: PubChem BioAssay AID1159580 (chemical genetic matrix, 2015)
